{"source": "PubChem BioAssay (NCI)", "note": "About 79,000 compounds went through this panel and 15% of them were active in at least one assay; those are over-represented in the sample as a whole. Values without a mark were called inactive. Cut-off read from the data, not from the text of the source: active = growth inhibition above about 70%; inactive = the rest.", "data": [{"experiment": "NCI Yeast Anticancer Drug Screen. Data for the mec2-1 strain (AID 157)", "conditions": "S. cerevisiae mec2-1 strain, at 5.0 µM (retest, dose inferred, filed as 0.5), active compounds read high", "outline": "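Each compound was tested on mec2-1 yeast, a strain altered in DNA damage repair or cell cycle control. Growth inhibition is reported relative to vehicle.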", "units": {"growth inhibition": "%"}, "values": [{"compound": "NC1=NC2=C(CCCC2)C(c2cccs2)S1", "note": "(stereo not drawn)", "growth inhibition": 39}, {"compound": "C/C(=N\\NC(=S)Nc1ccc([N+](=O)[O-])cc1)c1nc2ncccc2[nH]1", "growth inhibition": -22}, {"compound": "COC(=O)c1ccc(SCC(=O)c2ccc([N+](=O)[O-])o2)cc1", "growth inhibition": 4}, {"compound": "CCOC(=O)c1cc(C)ccc1-c1ccc(C)cc1C(=O)OCC", "growth inhibition": -10}, {"compound": "Cc1ccc(C2COc3cc(O)c(O)cc3C2)cc1", "note": "(stereo not drawn)", "growth inhibition": 33}, {"compound": "COc1cc(C2=NCCO2)cc(OC)c1OC", "growth inhibition": -45}, {"compound": "O=C1c2cccc3cc([N+](=O)[O-])cc(c23)C(=O)N1O", "growth inhibition": 15}, {"compound": "CCOc1ccccc1C(=O)Oc1cccc(C)c1", "growth inhibition": -8}, {"compound": "CCNc1cc(N)[n+](CC)c2n[nH]c(/N=C/c3cc(Cl)cc(Cl)c3O)c12", "growth inhibition": 26}, {"compound": "CC(=O)OC1=Cc2ccccc2C(c2ccccc2)c2ccccc21", "note": "(stereo not drawn)", "growth inhibition": -3}, {"compound": "CCOC(=O)c1[nH]c(Br)c(-c2ccc(OC)c(OC)c2)c1Br", "growth inhibition": -8}, {"compound": "C#C[C@]1(OC(C)=O)CC[C@H]2[C@@H]3CCC4=CC(=O)CC[C@@H]4[C@H]3CC[C@@]21C", "growth inhibition": 7}, {"compound": "O=C(O)CCC/C(=N\\Nc1ccccc1)C(=O)O", "growth inhibition": 2}, {"compound": "S=c1[nH]c2ccc(Br)cc2c(=S)n1-c1ccccc1", "growth inhibition": 1}, {"compound": "CCCCCCCCCCS(=O)(=O)Nc1ccc(C(=O)NN)cc1", "growth inhibition": 29}, {"compound": "COC(=O)c1ccc(C)cc1CC1Cc2cc(C)ccc2C1=O", "note": "(stereo not drawn)", "growth inhibition": -21}, {"compound": "CCCCCOCC(=O)OC", "growth inhibition": 0}, {"compound": "COc1ccc(C2c3cc4c(cc3OC(N3CCOCC3)C2C)OCO4)c(OC)c1", "note": "(stereo not drawn)", "growth inhibition": -10}]}]}
